This note sets out measurements from PubChem BioAssay (NCI).

Assay in all cases: NCI-60 one-dose screen, 48 h (100 = growth as untreated, 0 = no growth, -100 = all killed)
Test [1] deals with RPMI-8226 leukemia. Particulars: 10 µM unless noted.
For test [2], the system named is OVCAR-8 ovarian. Particulars: 10 µM unless noted.
For test [3], the system named is OVCAR-5 ovarian. Particulars: 10 µM unless noted.
Test [4] concerns IGROV1 ovarian. Particulars: 10 µM unless noted.
For test [5], the system named is OVCAR-3 ovarian. Particulars: 10 µM unless noted.
Test [6] has as its system HS 578T breast. Particulars: 10 µM unless noted.
Test [7] relates to T-47D breast. Particulars: 10 µM unless noted.
Test [8] has as its system BT-549 breast. Particulars: 10 µM unless noted.
Test [9] concerns MDA-MB-435 melanoma. Particulars: 10 µM unless noted.
In test [10] the test system is SW-620 colon. Particulars: 10 µM unless noted.
For test [11], the system named is MCF7 breast. Particulars: 10 µM.
Test [12] deals with HCT-116 colon. Particulars: 10 µM unless noted.
For test [13], the system named is HCC-2998 colon. Particulars: 10 µM unless noted.
The test system of test [14] is KM12 colon. Particulars: 10 µM unless noted.
Test [15] concerns OVCAR-4 ovarian. Particulars: 10 µM unless noted.
For test [16], the system named is SK-OV-3 ovarian. Particulars: 10 µM unless noted.
Test [17] has as its system NCI/ADR-RES ovarian. Particulars: 10 µM unless noted.

The panel holds about 83,000 compounds, 20% with a hit somewhere; the sample as a whole holds those more often.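 Note: values are percent growth. 100 is the growth of untreated cells, values between 100 and 0 indicate rising inhibition; between -100 and 0 indicates cell death.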 Values without a mark were called inactive. Activity calls are given as the source filed them. Rule for the calls: active = growth percent below 10; inactive = the rest.

For `COc1cc(/C=C2\CCC/C(=C\c3cc(CN4CCOCC4)c(O)c(OC)c3)C2=O)cc(CN2CCOCC2)c1O`, the growth in [1] was 19.9%; in test [2] it was 19%; in test [3], 34%; in test [4], 50.7%; in [5], 19.4%; in [6], 55.1%. Besides, the growth is 63.3% in [7]; 52.5% in test [8]; 27.4% in test [9]; 31.1% in test [10]; 21.1% in [11]; 23.3% in [12]. The growth in test [13] was 62.1%; in test [14] it was 9.12% (active).
Regarding `Cc1cc2c(c(C)c1Cl)C(=O)/C(=C/c1cccc([N+](=O)[O-])c1)O2`, the growth in [1] was 108%; in test [2], 94.4%; in [3] it was 100%; in [4], 96.6%; in [5], 107%; in test [6], 95.8%. In addition, the growth in [7] was 98.4%; in test [8], 106%; in test [9] it was 99.5%; in [10], 104%; in [11], 66%; in [12] it was 103%. Moreover, the values for the growth in test [13] and in [14] were 102% and 103%, respectively.
On to `NNC(=O)CNC(=O)Nc1n[nH]c(=S)s1`, for which the growth is 93% in [1]; 97.6% in test [3]; 117% in test [15]; 99.8% in test [16]; 102% in test [4]; 90.9% in test [6]. Besides, the growth is 104% in test [17]; 101% in test [7]; 116% in test [8]; 110% in test [9]; 102% in [10]; 93.8% in test [11]. For the same compound, the growth in test [12] is 94.1%; in test [14] it was 100%.
Regarding `CC[C@@H](C)[C@H](NC(=O)Cn1cc(CNC(=O)[C@@H](NC(=O)OCc2ccccc2)C(C)C)nn1)C(=O)O`, the growth was 106% in [1]; 96.2% in [2]; 111% in test [15]; 109% in test [16]; 113% in test [4]; 119% in test [5]. Also, the growth is 104% in test [6]; 105% in [17]; 116% in test [7]; 107% in [8]; 102% in test [9]; 105% in test [10]. Besides, the growth is 100% in test [11], 107% in test [12], 101% in [13] and 109% in test [14].
Turning to `O=C(Nc1ccc(I)cc1F)c1cc(Cl)ccc1O`, the growth in [1] was -29.3% (active); in test [3], 26.1%; in test [15] it was 15%; in test [16] it was 4.21% (active); in test [4] it was 16.2%; in test [5], 4.4% (active). Besides, the growth in test [6] was 5.53% (active); in test [17] it was 9.54% (active); in test [7], -4.67% (active); in test [9], -2.93% (active); in test [10] it was 8.71% (active); in [11], 1.52% (active). In addition, the growth in test [12] is -29.5% (active); in [13] it was 17.6%; in [14], -10.9% (active).
On to `CCOC(=O)c1sc(-c2ccc(OS(=O)(=O)c3ccccc3[N+](=O)[O-])c(C=O)c2)nc1C`, for which the growth in test [1] is 37.2%; in test [3], 73.6%; in test [15] it was 33%; in test [16], 117%; in test [4], 3.88% (active); in [5], 23.5%. Moreover, the growth in test [6] was 96.3%; in test [17], 61.6%; in test [7], 28.4%; in test [9], 78.4%; in [10] it was 36.8%; in test [11], 20.8%. Moreover, the growth in test [12] is 13.6%; in [13], 111%; in test [14], 96.2%.
For the compound `COC(=O)/C(=C\c1c(-c2ccccc2)[nH]c2ccccc12)S(C)(=O)=O`, the growth was -14.8% (active) in test [1]; 83.5% in test [3]; 63.9% in [15]; 39.8% in test [16]; -46% (active) in test [5]; -9.62% (active) in test [6]. Besides, the growth in test [17] was -13% (active); in test [7], 27%; in test [9], 4.05% (active); in [10], 20.4%; in test [11], 15.6%; in test [12] it was 17.4%. Moreover, the growth in [13] is 44.7%; in test [14] it was 4.53% (active).
With `COc1cc(C2C(C#N)=C(N)OC3=C2C(=O)c2ccccc2C3=O)cc(OC)c1OC` (centres undefined), the growth in [1] was 18.5%; in test [3] it was 44%; in [15], 74.1%; in test [16], 29.9%; in test [4] it was 47.7%; in [5], 3.34% (active). The growth in test [6] is 8.28% (active); in [17], 70.5%; in test [7] it was 67.3%; in [8] it was 41.4%; in [9] it was -19.7% (active); in test [10], 21.5%. Besides, the growth in [11] is 18.9%; in test [12], 19.1%; in test [13], 30.4%; in test [14], 13.1%.
Turning to `CC(C)(C)c1ccc(C2CC(=O)C3=C(C2)Nc2ccccc2N(C(=O)c2ccccc2Cl)C3c2ccc(F)cc2)cc1` (centres undefined), the growth in test [1] is 14.1%; in [3], 38.9%; in test [15], -68.3% (active); in test [16] it was 62.5%; in [4], -26.7% (active); in test [5], -28.5% (active). For the same compound, the growth in test [6] is 81.5%; in test [17] it was 24.3%; in [7], 9.46% (active); in test [8], 44.4%; in test [9] it was -80.1% (active); in test [10] it was 2.52% (active). In addition, the growth was -33.3% (active) in test [11], 7.97% (active) in test [12], -21.2% (active) in test [13] and 9.1% (active) in test [14].
For `NC(=O)CSc1nc(-c2ccc(F)cc2)cc(-c2ccco2)n1`, the growth in test [1] was 98.5%; in test [2] it was 98.1%; in test [15], 100%; in [4], 94%; in test [5], 111%; in [6], 115%. For the same compound, the growth in [17] is 105%; in test [7], 64.1%; in [8], 99.5%; in test [9], 104%; in test [10], 116%; in test [11], 83.2%. Further, the values for the growth in test [12], in test [13] and in [14] were 98%, 109% and 106%, respectively.
